The values below come from PubChem BioAssay.

The nature of test [1]: compound effects on lung adenocarcinoma cell viability – A549, calcein-AM fluorescence, 48 h, basal, profiling panel (AID 1162). Further: test concentration not given here. The settings on record: higher = more signal.
Test [2] can be described thus: compound effects on differentiated 3T3-L1 adipocyte viability – cell-based, 3T3-L1 adipocytes, calcein-AM fluorescence, 48 h, basal, profiling panel (AID 1163). Further: test concentration not given here. To be noted: 3T3-L1 adipocytes viability, higher = more signal.
The nature of test [3]: compound effects on hepatocellular carcinoma cell viability – HepG2, calcein-AM fluorescence, 48 h, basal, profiling panel (AID 1164). Further: test concentration not given here. The settings on record: higher = more signal.
Test [4] in a line: compound effects on multiple myeloma cell viability – MM1S, calcein-AM fluorescence, 48 h, basal, profiling panel (AID 1165).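 Further: viability of MM1S multiple myeloma cells under basal unstimulated conditions; test concentration not given here.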 The settings on record: higher = more signal.
A short description of test [5]: calcein-AM signal in unstimulated myeloma cells – cell-based, calcein-AM fluorescence, 48 h, PK04 Diversity Set, profiling panel (AID 1166).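 Further: cells grown under basal conditions without added stimulus; test concentration not given here.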 To be noted: RPMI8226 myeloma viability, higher = more signal.
The nature of test [6]: JC-1 mitochondrial signal, unstimulated HepG2 cells – cell-based, JC-1 fluorescence, 24 h, 100 nL compound, profiling panel (AID 1167). Further: test concentration not given here. The settings on record: HepG2 mitochondrial potential, higher = more signal.
Test [7] can be described thus: JC-1 mitochondrial signal, unstimulated adipocytes – cell-based, JC-1 fluorescence, 3T3-L1 adipocytes, 24 h, 100 nL compound, profiling panel (AID 1168). Further: test concentration not given here. The settings on record: JC-1 mitochondrial fluorescence, higher = more signal, called active from +8 up or from −8 down.
The nature of test [8]: JC-1 mitochondrial signal, unstimulated myeloma cells – cell-based, JC-1 fluorescence, RPMI8226, 24 h, 100 nL compound, profiling panel (AID 1169). Further: test concentration not given here. To be noted: JC-1 mitochondrial potential fluorescence, higher = more signal.
Test [9] is described as follows: JC-1 mitochondrial signal, unstimulated MM1S myeloma – cell-based, JC-1 fluorescence, 24 h, 100 nL compound, profiling panel (AID 1170). Further: test concentration not given here. The settings on record: MM1S mitochondrial potential, higher = more signal.
Test [10] can be described thus: resazurin metabolic signal in A549 cells – cell-based, resazurin fluorescence, 24 h, PK04 Diversity Set, profiling panel (AID 1171). Further: test concentration not given here. To be noted: A549 viability, higher = more signal, called active from +8 up or from −8 down.
The nature of test [11]: resazurin metabolic signal in HepG2 cells – cell-based, resazurin fluorescence, 24 h, PK04 Diversity Set, profiling panel (AID 1172). Further: test concentration not given here. To be noted: HepG2 viability, higher = more signal.
Test [12] is described as follows: budding yeast growth changes without added modifier – OD600, strain BY4716, 24 h, basal condition, primary screen (AID 1173). The settings on record: S. cerevisiae BY4716 growth, OD600, 24 h; higher = more signal, called active from +8 up or from −8 down.
The nature of test [13]: viability profiling in MM1S myeloma cells – cell-based, resazurin fluorescence, basal, 24 h, PK04 Diversity Set, profiling panel (AID 1174). Further: test concentration not given here. The settings on record: higher = more signal, called active from +8 up or from −8 down.
Test [14] deals with Dihydroorotate dehydrogenase (quinone), mitochondrial (Plasmodium falciparum (isolate 3D7)) (UniProt Q08210). Nature of the test: inhibition of P. falciparum DHODH – biochemical, C-terminal His tag, absorbance 600 nm, primary screen (AID 1175).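 Further: recombinant parasite enzyme with a five histidine tag at its C terminus; test concentration not given here.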 To be noted: PfDHODH enzyme, DCIP absorbance 600 nm; higher = more signal, called active from +8 up or from −8 down.
Test [15] in a line: inhibition of PAO1 biofilm formation – strain PAO1, LB-PBS medium, absorbance 600 nm, primary screen (AID 1176). Further: test concentration not given here. The settings on record: P. aeruginosa PAO1 growth/biofilm, A600, 12 h; higher = more signal.
Test [16] is described as follows: growth modulation of vineyard yeast isolate – strain RM11-1a, OD600, basal, 24 h, primary screen (AID 1177).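 Further: cultures grown under basal conditions with no added stressor; test concentration not given here.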 The settings on record: S. cerevisiae RM11-1a growth, OD600, 24 h; higher = more signal, called active from +8 up or from −8 down.
Test [17] is described as follows: growth of efflux-deficient E. coli DRC39 – strain DRC39, OD650, 24 h, E. coli filamentation inducers, primary screen (AID 1178).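 Further: growth measured as culture turbidity by optical density at 650 nm; test concentration not given here.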 The settings on record: E. coli DRC39 acrAB, higher = more signal, called active from +8 up or from −8 down.
The nature of test [18]: growth of efflux-deficient E. coli DRC39 – strain DRC39, OD650, 48 h, E. coli filamentation inducers, primary screen (AID 1179).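 Further: screen aims at cell division blockers that make cells filament.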 The settings on record: E. coli DRC39 delta-acrAB growth, higher = more signal, called active from +8 up or from −8 down.
A short description of test [19]: viability profiling in RPMI8226 myeloma cells – cell-based, resazurin fluorescence, basal, 24 h, PK04 Diversity Set, profiling panel (AID 1180).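 Further: RPMI8826 multiple myeloma cell line at 5000 cells per well; test concentration not given here.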 To be noted: higher = more signal.
Test [20] concerns the target E3 ubiquitin-protein ligase XIAP (Homo sapiens) (UniProt P98170). The test can be described thus: small molecules binding XIAP protein – biophysical, small-molecule microarray, fluorescence 635 nm, primary screen (AID 1181).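 Further: score merges 667 nm emission and signal to noise over triplicate slides.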 The settings on record: higher = more signal.

The source made the active and inactive calls. Unless noted, how the calls were made is not given here.

Chain of Dihydroorotate dehydrogenase (quinone), mitochondrial (Plasmodium falciparum (isolate 3D7)) (Q08210 whole entry, looked up): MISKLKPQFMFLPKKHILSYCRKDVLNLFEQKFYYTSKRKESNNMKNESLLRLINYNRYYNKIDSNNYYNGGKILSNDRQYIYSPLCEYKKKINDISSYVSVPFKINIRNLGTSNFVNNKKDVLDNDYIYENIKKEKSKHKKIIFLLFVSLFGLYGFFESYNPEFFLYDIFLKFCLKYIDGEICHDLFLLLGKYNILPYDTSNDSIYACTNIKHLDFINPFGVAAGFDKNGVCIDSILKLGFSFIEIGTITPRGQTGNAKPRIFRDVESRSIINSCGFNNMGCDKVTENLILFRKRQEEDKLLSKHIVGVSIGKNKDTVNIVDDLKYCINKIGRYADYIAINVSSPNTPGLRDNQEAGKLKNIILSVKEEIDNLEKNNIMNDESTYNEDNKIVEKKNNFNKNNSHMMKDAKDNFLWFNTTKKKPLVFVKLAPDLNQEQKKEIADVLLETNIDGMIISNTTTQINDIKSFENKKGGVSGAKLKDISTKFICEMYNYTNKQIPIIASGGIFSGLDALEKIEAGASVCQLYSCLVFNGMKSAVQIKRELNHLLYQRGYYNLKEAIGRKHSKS
Chain of E3 ubiquitin-protein ligase XIAP (Homo sapiens) (P98170 whole entry, looked up): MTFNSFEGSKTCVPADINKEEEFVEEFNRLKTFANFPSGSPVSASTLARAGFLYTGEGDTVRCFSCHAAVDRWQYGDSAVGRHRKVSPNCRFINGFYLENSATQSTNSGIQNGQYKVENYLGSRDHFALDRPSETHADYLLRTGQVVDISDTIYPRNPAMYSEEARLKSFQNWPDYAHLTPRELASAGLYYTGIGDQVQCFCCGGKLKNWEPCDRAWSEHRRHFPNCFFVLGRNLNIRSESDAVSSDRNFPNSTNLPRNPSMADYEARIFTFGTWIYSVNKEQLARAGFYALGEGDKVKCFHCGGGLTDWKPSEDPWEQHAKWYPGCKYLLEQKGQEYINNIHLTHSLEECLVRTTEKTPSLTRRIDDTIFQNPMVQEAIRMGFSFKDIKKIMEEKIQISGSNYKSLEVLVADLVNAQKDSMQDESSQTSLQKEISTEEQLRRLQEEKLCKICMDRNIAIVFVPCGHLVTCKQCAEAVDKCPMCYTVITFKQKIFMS

As for `COc1cc(CO)cc(I)c1O[C@H]1C=C(C(=O)NCCO)C[C@@H](N(CCN2CCOCC2)C(=O)C2CCCO2)[C@@H]1O` (stereo not given in full), the z-score was 1.51 in test [1]; -0.786 in test [2]; 0.315 in test [3]; 0.605 in test [4]; -0.984 in test [5]; 1.68 in test [6]. The z-score in test [7] was -0.526 (inactive); in [8] it was 0.385; in [9] it was -0.1; in test [10] it was -0.0953 (inactive); in [11] it was 0.687; in test [12], -0.371 (inactive). The z-score in test [13] is -0.202 (inactive); in test [15], -0.365 (inactive); in [16], 0.772 (inactive); in test [17], 2.09 (inactive); in [18] it was 1.21 (inactive); in [19] it was 0.716. For the same molecule, the composite z-score was 0.826 (inactive) in [14] and -0.117 in [20].
`O=C1NC(=O)C2C1C=CC(C(O)C(c1ccccc1)c1ccccc1)N2Nc1ccccn1` (stereo not given): the z-score in test [1] is 0.795; in test [2], -0.46; in [3], 0.605; in [4] it was 0.332; in test [5], 0.077; in test [6], 0.176. For the same molecule, the z-score in test [7] was -0.219 (inactive); in test [8], 0.432; in test [9], 0.525; in [10] it was -0.0343 (inactive); in test [11], -0.187; in [12] it was -0.639 (inactive). Besides, the z-score is -0.408 (inactive) in test [13]; 0.916 (inactive) in test [15]; 0.419 (inactive) in test [16]; -0.156 (inactive) in test [17]; -0.284 (inactive) in test [18]; 0.261 in [19]. The results for the composite z-score in test [14] and in test [20] were 1.72 (inactive) and 0.417, respectively.
Turning to `CCCN1C(=O)[C@@]2(c3ccc([N+](=O)[O-])cc3)CC(=O)N(C3CCCCC3)[C@@H]2c2ccc(CO)cc21`, the z-score in test [1] is -0.522; in test [2] it was -0.952; in test [3] it was -0.574; in [4], -0.679; in test [5], -0.173; in test [6] it was -1.19. In addition, the z-score in test [7] was -0.626 (inactive); in [8], -0.696; in test [9], -0.868; in test [10] it was -0.291 (inactive); in test [11], -0.225; in test [12], 1.88 (inactive). The z-score is -0.674 (inactive) in [13]; 0.944 (inactive) in [15]; 1.89 (inactive) in [16]; 0.197 (inactive) in test [17]; -1.27 (inactive) in test [18]; -0.606 in [19]. Also, the composite z-score in test [14] was -24.3 (active); in test [20], -0.0773.
With `COCCCNC(=O)[C@]1(Cc2ccccc2N=[N+]=[N-])N=C(c2ccc(OCCCO)cc2)O[C@@H]1c1ccccc1`, the z-score in test [1] is -0.751; in test [2], 0.16; in [3], -0.757; in test [4], -3.22; in [5] it was -3.9; in test [6], 2.34. Also, the z-score is 1.84 (inactive) in [7]; -1.27 in test [8]; -0.774 in [9]; 0.345 (inactive) in test [10]; 0.83 in test [11]; -0.591 (inactive) in test [12]. Also, the z-score in [13] is -1.25 (inactive); in test [15], -0.444 (inactive); in test [16], -0.029 (inactive); in test [17], 2.99 (inactive); in [18] it was 0.26 (inactive); in test [19], -0.953. The composite z-score in test [14] is -0.28 (inactive); in [20], 0.267.
`CC(C)(C)OC(=O)CC[C@]1(C(N)=O)N=C(c2ccc(OCCCO)cc2)O[C@H]1c1ccccc1N=[N+]=[N-]`: the z-score in test [1] is -0.263; in test [2], -0.251; in test [3], 0.934; in [4], 0.381; in test [5], 0.882; in test [6], -0.445. For the same molecule, the z-score is -0.109 (inactive) in test [7]; -0.132 in [8]; -1 in [9]; 0.066 (inactive) in test [10]; 0.551 in test [11]; 0.0323 (inactive) in [12]. Besides, the z-score in [13] is -0.446 (inactive); in test [15] it was -0.0279 (inactive); in test [16] it was 0.979 (inactive); in test [17], 0.0489 (inactive); in test [18], 1.12 (inactive); in test [19], 0.596. Also, the composite z-score was 0.982 (inactive) in [14] and 0.333 in [20].
In the case of `COc1cc(Cc2cc3c(c(-c4ccccc4)n2)[Si](C(C)C)(C(C)C)OC3)cc(OC)c1OC`, the z-score in test [1] is 0.24; in test [2] it was 0.609; in test [3] it was -0.305; in test [4], -0.537; in [5], -0.189; in test [6] it was -0.591. Moreover, the z-score is 0.323 (inactive) in [7]; 0.138 in test [8]; 0.382 in test [9]; 0.534 (inactive) in test [10]; 0.233 in test [11]; 0.299 (inactive) in [12]. The z-score in test [13] was 1.03 (inactive); in [15], -0.133 (inactive); in [16], -0.776 (inactive); in test [17] it was 1.13 (inactive); in [18], 0.405 (inactive); in test [19] it was 0.542. The composite z-score in [14] was 0.021 (inactive); in [20], -0.305.
Regarding `C=C(COC)/C(=C/C[C@@H](OC(C)=O)c1cccc(OCCO)c1)c1cnc2ccccc2c1`, the z-score in test [1] is 0.37; in test [2] it was 1.35; in test [3] it was -0.705; in [4] it was -0.588; in test [5] it was -0.461; in [6] it was 0.902. In addition, the z-score is -0.0217 (inactive) in test [7]; 0.0629 in [8]; 0.627 in [9]; -0.736 (inactive) in test [10]; -0.469 in test [11]; -7.06 (inactive) in test [12]. Besides, the z-score is -0.732 (inactive) in test [13]; 0.203 (inactive) in test [15]; 0.179 (inactive) in test [16]; -0.672 (inactive) in [17]; -0.303 (inactive) in [18]; -0.311 in test [19]. Also, the composite z-score in [14] was -7.29 (inactive); in test [20] it was 0.133.
With `COc1ccc([Si](C)(C)[C@H]2[C@H](CC(=O)N3CCC[C@H]3CO)O[C@@]3(C(=O)N(C)c4ccccc43)[C@@H]2C)cc1`, the z-score in test [1] is 0.183; in [2], -0.522; in [3] it was 0.233; in [4], 0.0008; in [5], 0.143; in test [6], -1.03. The z-score in [7] is -0.223 (inactive); in test [8] it was 0.812; in test [9] it was -0.265; in [10], -0.394 (inactive); in [11], -0.395; in test [12], 0.264 (inactive). Also, the z-score in test [13] was -0.212 (inactive); in [15] it was 1.32 (inactive); in [16], 0.554 (inactive); in test [17], 0.133 (inactive); in test [18], -0.0566 (inactive); in test [19] it was -0.418. Moreover, the composite z-score in test [14] was -0.269 (inactive); in test [20], 0.0473.
With `CC(C)(C)OC(=O)N1[C@@H](C=C(Br)Br)COC1(C)C`, the z-score is 0.4 in [1]; 0.46 in test [2]; 1.32 in [3]; -0.255 in test [4]; -0.639 in [5]; 0.175 in test [6]. The z-score in test [7] was 1.2 (inactive); in test [8], -0.187; in test [9], 0.548; in [10], -1.4 (inactive); in [11], 0.373; in test [12], -4.13 (inactive). Besides, the z-score in test [13] is 0.0757 (inactive); in test [15], -0.677 (inactive); in [16], -1.65 (inactive); in test [17], 0.559 (inactive); in test [18], 0.6 (inactive); in test [19], -0.673. The composite z-score in test [14] was -1.74 (inactive); in test [20] it was 0.0335.
